Test results reported in ChEMBL document CHEMBL4513149, “CO-ADD screening of MMV (CH) - MMV compounds” (2021).
Results with a measured potency or affinity are listed apart.

System: Staphylococcus aureus
Conditions: Concentration 20 uM; ASSAY_TEST Inhibition of Bacterial Growth; detection method Absorption (OD600); MEDIA CAMHB; plate type 384well; NBS; CORNING #3640; time 18 hr

Row | SMILES | Inhibition [%]
1 | CC1CS(=O)(=O)CCN1/N=C/c1ccc([N+](=O)[O-])o1 (configuration not stated) [NIFURTIMOX] | 33.42
2 | O=C(NCc1nnc2n1CCCCC2)c1ccc(-c2ccc(F)cc2)o1 | 15.64
3 | CC(C(=O)Nc1ccc2oc(-c3ccncc3)nc2c1)c1ccccc1 (configuration not stated) | 33.61
4 | N#Cc1nc(-c2ccccc2F)oc1NCCc1ccccc1 | 7.55
5 | CCn1ncc2c(NC3CCOCC3)c(CNC(=O)c3ccnn3C)c(C)nc21 | 5.59
6 | Cc1ccc(C(=O)Nc2ccc(S(=O)(=O)O)c3cc(S(=O)(=O)O)cc(S(=O)(=O)O)c23)cc1NC(=O)c1cccc(NC(=O)Nc2cccc(C(=O)Nc3cc(C(=O)Nc4ccc(S(=O)(=O)O)c5cc(S(=O)(=O)O)cc(S(=O)(=O)O)c45)ccc3C)c2)c1 [SURAMIN] | 23.13
7 | Cc1cc(C)n(-c2ccc(NC(=O)C3CCN(Cc4cnc(C)s4)CC3)cc2)n1 | 16.08
8 | OC[C@H]1O[C@@H](n2c3ccc(Cl)cc3c3c(-c4cc5ccccc5o4)ncnc32)C(O)[C@H]1O (some centres not stated) | 9.2
9 | c1ccc(Oc2ccc(-c3cc(CN4CCOCC4)[nH]n3)cc2)cc1 | 15.12
10 | Cc1cc(Nc2ccc(C(F)(F)F)cc2)n2ccnc2n1 | 20.89
11 | OCc1ccc(-c2cncc(Nc3cccc(Cl)c3)c2)cc1 | 14.66
12 | Cc1cc2ccccc2n1CC(=O)N1CC(C(=O)N2CCCCC2)Oc2ccccc21 (configuration not stated) | 16.51
13 | Cc1cc(C)nc(-n2nc(C)cc2Nc2ccccc2)n1 | 9.46
14 | O=C(NCCN1CCCC1)c1cc(NCCCCN2CCC(F)(F)CC2)nc2ccc(Cl)cc12 | 22.5
15 | O=C(NCCc1ccccc1)c1cc(-c2cccnc2)cnc1NCC1CC1 | 6.31
16 | CC(C)(C)n1nc(-c2ccccc2)c2c(N)ncnc21 | 6.95
17 | CCCCN(CCCC)c1c(C#N)cc(S(=O)(=O)Nc2ccccc2)cc1C#N | 3.78
18 | CC(C)=CCC/C(C)=C\CNCCNC1C2CC3CC(C2)CC1C3 (configuration not stated) | 37.58

Row | SMILES | Inhibition [%]
19 | Nc1nc(N)c2c3c(sc2n1)CN(Cc1ccccc1)CC3 | 15.72
20 | c1ccc2c(c1)CN(CC1CC1)CC1(CCN(Cc3c[nH]c4cnccc34)CC1)O2 | 14.8
21 | O=C(N[C@H](Cc1ccccc1)C(=O)Nc1ccccc1N1CCOCC1)c1cccs1 | 14.16
22 | C[C@]1(O)C[C@@H](c2nc(-c3ccc4ccc(-c5ccccc5)nc4c3)c3c(N)nccn32)C1 [LINSITINIB] | 13.39
23 | O=S(=O)(c1ccc(Cl)cc1)N1CCN(C(=S)NCc2ccco2)CC1 | 6.19
24 | COc1ccc(N(CCc2cccc(C)n2)C(=O)C2CCCCC2)cc1 | 4
25 | Cc1cc(OCC(=O)NCc2ccccc2)c2cc(Br)ccc2n1 | 11.48
26 | CCC(Sc1nc2ccccc2o1)C(=O)Nc1nnc(C)s1 (configuration not stated) | -13.91
27 | CCc1ccc(S(=O)(=O)Nc2cc(CN3CCN(CCC(C)C)CC3)ccc2C)cc1 | 21.02
28 | O=C(Nc1cccc(-c2ccc(NCCCN3CCCC3)nc2)c1)c1ccccc1 | 10.81
29 | COc1ccc(-c2nn(C(C)C)c3ncnc(N)c23)cc1OC | 14.97
30 | COc1ccc(OC(C)C(=O)Nc2ccc(Cl)cc2C)cc1 (configuration not stated) | 11.95
31 | CCOC(=O)c1c(NC(=O)c2c(F)c(F)c(F)c(F)c2F)sc(C(N)=O)c1C | 12.42
32 | CNc1nnc(Sc2cnn(-c3ccccc3)c(=O)c2Cl)s1 | 17.43
33 | CS(=O)(=O)c1ccccc1C(=O)N(Cc1ccccc1)c1ccccc1 | 14.37
34 | COC(=O)c1ccc(F)cc1NS(=O)(=O)c1cccc(-c2cnn(Cc3ccccc3)c2)c1 | 11.02
35 | CCOc1ccccc1NC(C)C(=O)Nc1cc(C(F)(F)F)ccc1N1CCOCC1 (configuration not stated) | 15.12
36 | Cc1ccc(NC(=O)c2cc(S(=O)(=O)NC(C)(C)C)ccc2C)nc1 | 21

System: Escherichia coli
Conditions: Concentration 20 uM; ASSAY_TEST Inhibition of Bacterial Growth; detection method Absorption (OD600); MEDIA CAMHB; plate type 384well; NBS; CORNING #3640; time 18 hr

Row | SMILES | Inhibition [%]
37 | CC1CS(=O)(=O)CCN1/N=C/c1ccc([N+](=O)[O-])o1 (configuration not stated) [NIFURTIMOX] | 6
38 | O=C(NCc1nnc2n1CCCCC2)c1ccc(-c2ccc(F)cc2)o1 | 7.05
39 | CC(C(=O)Nc1ccc2oc(-c3ccncc3)nc2c1)c1ccccc1 (configuration not stated) | 6.76
40 | N#Cc1nc(-c2ccccc2F)oc1NCCc1ccccc1 | 2.58
41 | CCn1ncc2c(NC3CCOCC3)c(CNC(=O)c3ccnn3C)c(C)nc21 | 3.03
42 | Cc1ccc(C(=O)Nc2ccc(S(=O)(=O)O)c3cc(S(=O)(=O)O)cc(S(=O)(=O)O)c23)cc1NC(=O)c1cccc(NC(=O)Nc2cccc(C(=O)Nc3cc(C(=O)Nc4ccc(S(=O)(=O)O)c5cc(S(=O)(=O)O)cc(S(=O)(=O)O)c45)ccc3C)c2)c1 [SURAMIN] | 7.96
43 | Cc1cc(C)n(-c2ccc(NC(=O)C3CCN(Cc4cnc(C)s4)CC3)cc2)n1 | 3.68
44 | OC[C@H]1O[C@@H](n2c3ccc(Cl)cc3c3c(-c4cc5ccccc5o4)ncnc32)C(O)[C@H]1O (some centres not stated) | 8.79
45 | c1ccc(Oc2ccc(-c3cc(CN4CCOCC4)[nH]n3)cc2)cc1 | 2.47
46 | Cc1cc(Nc2ccc(C(F)(F)F)cc2)n2ccnc2n1 | 9.89
47 | OCc1ccc(-c2cncc(Nc3cccc(Cl)c3)c2)cc1 | 10.9
48 | Cc1cc2ccccc2n1CC(=O)N1CC(C(=O)N2CCCCC2)Oc2ccccc21 (configuration not stated) | 10.52
49 | Cc1cc(C)nc(-n2nc(C)cc2Nc2ccccc2)n1 | 5.87
50 | O=C(NCCN1CCCC1)c1cc(NCCCCN2CCC(F)(F)CC2)nc2ccc(Cl)cc12 | 8.02
51 | O=C(NCCc1ccccc1)c1cc(-c2cccnc2)cnc1NCC1CC1 | 1.84
52 | CC(C)(C)n1nc(-c2ccccc2)c2c(N)ncnc21 | -3.37
53 | CCCCN(CCCC)c1c(C#N)cc(S(=O)(=O)Nc2ccccc2)cc1C#N | -2.29
54 | CC(C)=CCC/C(C)=C\CNCCNC1C2CC3CC(C2)CC1C3 (configuration not stated) | 10.47

Row | SMILES | Inhibition [%]
55 | Nc1nc(N)c2c3c(sc2n1)CN(Cc1ccccc1)CC3 | 6.81
56 | c1ccc2c(c1)CN(CC1CC1)CC1(CCN(Cc3c[nH]c4cnccc34)CC1)O2 | 1.67
57 | O=C(N[C@H](Cc1ccccc1)C(=O)Nc1ccccc1N1CCOCC1)c1cccs1 | 8.05
58 | C[C@]1(O)C[C@@H](c2nc(-c3ccc4ccc(-c5ccccc5)nc4c3)c3c(N)nccn32)C1 [LINSITINIB] | 6.95
59 | O=S(=O)(c1ccc(Cl)cc1)N1CCN(C(=S)NCc2ccco2)CC1 | -1.38
60 | COc1ccc(N(CCc2cccc(C)n2)C(=O)C2CCCCC2)cc1 | 3.67
61 | Cc1cc(OCC(=O)NCc2ccccc2)c2cc(Br)ccc2n1 | 7.85
62 | CCC(Sc1nc2ccccc2o1)C(=O)Nc1nnc(C)s1 (configuration not stated) | -8.34
63 | CCc1ccc(S(=O)(=O)Nc2cc(CN3CCN(CCC(C)C)CC3)ccc2C)cc1 | 13.04
64 | O=C(Nc1cccc(-c2ccc(NCCCN3CCCC3)nc2)c1)c1ccccc1 | 7.66
65 | COc1ccc(-c2nn(C(C)C)c3ncnc(N)c23)cc1OC | -0.52
66 | COc1ccc(OC(C)C(=O)Nc2ccc(Cl)cc2C)cc1 (configuration not stated) | 5.14
67 | CCOC(=O)c1c(NC(=O)c2c(F)c(F)c(F)c(F)c2F)sc(C(N)=O)c1C | 12.47
68 | CNc1nnc(Sc2cnn(-c3ccccc3)c(=O)c2Cl)s1 | -7.26
69 | CS(=O)(=O)c1ccccc1C(=O)N(Cc1ccccc1)c1ccccc1 | 5.13
70 | COC(=O)c1ccc(F)cc1NS(=O)(=O)c1cccc(-c2cnn(Cc3ccccc3)c2)c1 | 13.23
71 | CCOc1ccccc1NC(C)C(=O)Nc1cc(C(F)(F)F)ccc1N1CCOCC1 (configuration not stated) | 7.27
72 | Cc1ccc(NC(=O)c2cc(S(=O)(=O)NC(C)(C)C)ccc2C)nc1 | 8.11
